# Data published in PubChem BioAssay (NCATS).
# Inconclusive results are not listed. Unmarked numbers belong to inactive results. Activity calls are given as the source filed them. The call rests on the fitted dose curve.
# Biological target: Retinoic acid receptor RXR-alpha (Homo sapiens) (UniProt P19793)
# Assay: qHTS assay for small molecule agonists of retinoid X receptor alpha signaling (AID 588544)
# Details: HEK293T RXRa-UAS-bla, beta-lactamase reporter, 18 h; series mostly up to 76.7 µM; activation: at the top concentration
# Source text: NIH Chemical Genomics Center [NCGC] U.S. Environmental Protection Agency [EPA] National Institutes of Environmental Health Sciences [NIEHS] National Toxicology Program [NTP] NCGC Assay Overview The Retinoid X receptor (RXR), a nuclear hormone receptor is expressed in liver, spleen, placenta, epidermis, central nervous system. These receptors are able to form homo and heterodimers with other nuclear receptors and due to this heterodimerizing ability, RXR functions as master regulators producing diverse physiological effects. Three subtypes of RXR exist; alpha, beta and gamma. Retinoid X receptor alpha (RXR-alpha) has potential roles in metabolic signaling pathways, skin alopecia, dermal cysts, cardiac development, insulin sensitization etc. Therefore screening environmental chemicals on RXR-alpha signaling can be used for the studies focused on such therapeutic applications.
# NCGC Assay Protocol Summary Using a beta-lactamase reporter-gene under control of Retinoid X receptor--alpha (RXR-alpha) response element, a cell-based assay [GeneBLAzer (RXR-alpha -UAS-bla assay developed by Invitrogen] was used to measure RXR-alpha ligands signaling. GeneBLAzer RXR-alpha -UAS-bla HEK293T cells were used with assay medium containing 2% charcoal-stripped FBS. The assay was performed in clear bottom black Greiner 1536-well plates. 9-cis-retinoic acid was used in the screen as the positive control. Library compounds were measured for their ability to stimulate the reporter gene activity. Compounds were screened in a titration series in 1536-well format. The fluorescence intensity (405 nm excitation, 460/530 nm emission) was measured using an EnVision plate reader. Data was normalized relative to 9-cis-retinoic acid control (500 nM, 100%), and DMSO only wells (basal, 0%). Concentration-response titration points for each compound were fitted to the Hill equation yielding concentrations of half-maximal stimulation (EC50) and maximal response (efficacy) values. qHTS protocol for RXR-alpha beta-lactamase assay in agonist mode [Step] [Parameter] [Value] [Description] 1. Reagent; 6 uL; 2500 cells/well 2. Incubation; 37 C for 4 hrs 3. Compounds; 23 nL; 0.59 nM to 92 uM 4. Controls (9-cis-retinoic acid); 23 nL, - One column with dose response, start 38 uM, 1:3 dilutions in duplicates - Final concentrations of 500 nM and 50 nM in two columns 5. Incubation; 37 C for 18 hrs 6. Detection reagent; 1 uL of CCF4-dye 7. Incubation; RT for 2 hrs 8. Detection; Fluorescence; Envision plate reader
# Chain of Retinoic acid receptor RXR-alpha (Homo sapiens) (P19793 whole entry, looked up): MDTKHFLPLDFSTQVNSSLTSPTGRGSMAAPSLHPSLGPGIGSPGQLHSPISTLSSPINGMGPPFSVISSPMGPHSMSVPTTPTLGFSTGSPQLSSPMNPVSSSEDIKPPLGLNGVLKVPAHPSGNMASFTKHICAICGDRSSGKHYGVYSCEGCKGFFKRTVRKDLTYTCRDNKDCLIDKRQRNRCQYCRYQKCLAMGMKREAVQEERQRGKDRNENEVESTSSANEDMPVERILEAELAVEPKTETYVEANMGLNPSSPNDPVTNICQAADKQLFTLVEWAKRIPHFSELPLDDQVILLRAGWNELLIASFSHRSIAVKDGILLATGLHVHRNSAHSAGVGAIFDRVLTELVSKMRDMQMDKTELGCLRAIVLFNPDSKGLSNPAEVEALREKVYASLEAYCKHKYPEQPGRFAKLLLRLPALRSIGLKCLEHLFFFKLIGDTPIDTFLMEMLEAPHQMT
Structure (SMILES),outcome,activation
Nc1cc([N+](=O)[O-])ccc1C(=O)O,inactive,
Cc1ccc(Cl)cc1,,2.23%
Cc1ccc(CO)cc1,,-9.47%
CCCCC(CC)COC(=O)CCCCC(=O)OCC(CC)CCCC (stereo not given),inactive,
O=[N+]([O-])c1ccc2nc[nH]c2c1,,11.5%
CCCCCCCCCCCCOCC1CO1 (stereo not given),,-10.9%
Cc1ccc(C)cc1,,0.386%
Nc1ccccc1S(=O)(=O)O,,3.14%
O=C(Cl)c1c(Cl)cccc1Cl,,2.87%
Cc1cc([N+](=O)[O-])ccc1N,,-7.45%
O=C(O)/C=C/C(=O)O,,5.95%
Cc1cccc(C(=O)O)c1[N+](=O)[O-],,4.21%
C=CCCCCCC,,3.97%
Cc1cc(C)cc(O)c1,,5.88%
C/C=C(/C)C#N,,14.3%
N#CC1(O)CCCCC1,,-1.83%
CC(C)(C)c1ccc(OCC2CO2)cc1 (stereo not given),,-0.383%
C=CC(=O)OCCCC,,2.33%
CCOC(C)(C)C,,2.91%
CCC(C)(C)C(=O)O,,5.02%

Structure (SMILES),outcome,activation
NC(=O)/N=N/C(N)=O,,8.59%
COC(=O)CS,,-2.76%
O=Cc1ccc(Cl)cc1,,3.11%
CC=C(Cl)Cl,,5.95%
Cc1ccc(C)c(O)c1,,2.76%
Nc1ccc([N+](=O)[O-])c(N)c1,,2.42%
CC(C)Nc1ccccc1,,1.09%
CCC(C)=O,,-4.13%
Cc1ccc2cccnc2c1,,-2.34%
O=Cc1ccc(C(=O)O)cc1,,-6.76%
CCCOCC(C)O (stereo not given),,-5.03%
Cc1ccc(C)c([N+](=O)[O-])c1,,3.78%
Cc1ccc2oc(=O)ccc2c1,inactive,
C=C(C)C(=O)OCC(C)C,,3.93%
CCC=O,,-7.41%
CC(C)=C1CCC(C)CC1=O (stereo not given),,1.3%
Cc1cccc(Br)c1,,-0.732%
Nc1cc(S(=O)(=O)O)ccc1O,,-3.05%
CN(C)CCCNCCCN,,2.27%
O=C(Cl)c1ccccc1[N+](=O)[O-],,5.5%
